Experimental data from the supplement of paper PMC8387472.

Experiments:
Assay in all cases: fraction of microhomology deletions among edited reads; higher = more MH deletions
Settings in all cases: mESC; 2uM; 72 h treatment, harvest day 5
Rifapentine = compound: CO[C@H]1/C=C/O[C@@]2(C)Oc3c(C)c(O)c4c(O)c(c(/C=N/N5CCN(C6CCCC6)CC5)c(O)c4c3C2=O)NC(=O)/C(C)=C\C=C\[C@H](C)[C@H](O)[C@@H](C)[C@@H](O)[C@@H](C)[C@H](OC(C)=O)[C@@H]1C [Rifapentine]
[1] = compound: COc1ccccc1-c1cc(Nc2cccc(CS(N)(=O)=O)c2)ncn1
[2] = compound: C[C@@H]1CN(CC(=O)Nc2ccc3c(c2)Cc2cccc(-c4cc(=O)cc(N5CCOCC5)o4)c2S3)C[C@H](C)O1
[3] = compound: Cc1cc(C)nc(SCC(=O)Nc2ncc(Cc3cccc4ccccc34)s2)n1
[4] = compound: Cc1cccc(CC(=O)N2CCc3c2ccc(-c2cn(C)c4ncnc(N)c24)c3F)n1
[5] = compound: NC(=O)c1ccc2nc(-c3ccc(Oc4ccc(Cl)cc4)cc3)[nH]c2c1 [Chk 2 inhibitor II (BML-277)]
Tucidinostat (Chidamide) = compound: Nc1cc(F)ccc1NC(=O)c1ccc(CNC(=O)/C=C/c2cccnc2)cc1 [Tucidinostat (Chidamide)]
Pemetrexed = compound: Nc1nc2[nH]cc(CCc3ccc(C(=O)N[C@@H](CCC(=O)O)C(=O)O)cc3)c2c(=O)[nH]1 [Pemetrexed]
[6] = compound: Nc1ncnc2c1c(-c1cnc3[nH]ccc3c1)nn2C1CCCC1
[7] = compound: O=C(c1cccc(Cl)c1F)N1CCN(Cc2cccc(Nc3nccs3)n2)CC1

Target | fraction of microhomology deletions among edited reads (Rifapentine) | fraction of microhomology deletions among edited reads [1] | fraction of microhomology deletions among edited reads [2] | fraction of microhomology deletions among edited reads [3] | fraction of microhomology deletions among edited reads [4] | fraction of microhomology deletions among edited reads [5] | fraction of microhomology deletions among edited reads (Tucidinostat (Chidamide)) | fraction of microhomology deletions among edited reads (Pemetrexed) | fraction of microhomology deletions among edited reads [6] | fraction of microhomology deletions among edited reads [7]
45.0 (DMSO control at this site: 1-bp insertion 0.017, MH deletion 0.666, edited 0.101) TTACACAGCATGAACTGCTAGGTGATGATGTCAGATTCGGTTTTACTAACTTCTCCAAAAA | 0.624 | 0.614 | 0.515 | 0.608 | 0.655 | 0.617 | 0.624 | 0.574 | 0.54 | 0.598
4.0 (DMSO control at this site: 1-bp insertion 0.146, MH deletion 0.523, edited 0.125) ACGCCTTAGTGCACGAGTGACGGGATAATGTGGTCTCAGGTAATTGATAGGCTTCCAACTT | 0.592 | 0.535 | 0.319 | 0.545 | 0.492 | 0.575 | 0.482 | 0.504 | 0.501 | 0.475
19.0 (DMSO control at this site: 1-bp insertion 0.121, MH deletion 0.101, edited 0.057) TCTGCAGGGGTCGGAACCCGGGGGCTAGGGCTATCCCGGGGGCTAGGGCTATTAGCGAACC | 0.243 | 0.149 | 0.0547 | 0.209 | 0.212 | 0.207 | 0.188 | 0.187 | 0.202 | 0.177
8.0 GCATGCGTGTTTTGGGACAATGTAGTATACATTTGGGAGGCTCTCAGCTTTTCCCAATAAA |  |  |  | 0.0765 |  |  | 0.0826 | 0.127 | 0.0866 | 
17.0 (DMSO control at this site: 1-bp insertion 0.112, MH deletion 0.348, edited 0.058) CCATAGCGCGATAAATATGACGGCTCATCCTGTATGACGGCTCATCCTGTATCAACTGTCC | 0.43 | 0.378 | 0.243 | 0.444 | 0.409 | 0.35 | 0.38 | 0.474 | 0.39 | 0.409
41.0 (DMSO control at this site: 1-bp insertion 0.022, MH deletion 0.754, edited 0.115) AAAGAGACAGCAGGTATGAATCCATCTTCCTGACCCTTGGGACCAGCCGGGGCAGTGAAGC | 0.699 | 0.733 | 0.67 | 0.703 | 0.715 | 0.742 | 0.709 | 0.678 | 0.722 | 0.694
38.0 (DMSO control at this site: 1-bp insertion 0.063, MH deletion 0.487, edited 0.17) GGGCTGGGTGCTAAAATGAGGAGCTCCAAGAAGACTGAGGTGAACCTGGAGGCCCCTGAGC | 0.507 | 0.46 | 0.441 | 0.483 | 0.495 | 0.495 | 0.458 | 0.548 | 0.432 | 0.439
39.0 (DMSO control at this site: 1-bp insertion 0.328, MH deletion 0.371, edited 0.204) CTGCACAGTCACTTAGGATAGGAGAAGATGATGTATAGGGTTTAGTGGGAGATGTTGCAAG | 0.414 | 0.303 | 0.105 | 0.361 | 0.372 | 0.372 | 0.287 | 0.407 | 0.286 | 0.32
20.0 (DMSO control at this site: 1-bp insertion 0.349, MH deletion 0.138, edited 0.084) TACAGGTGTAGACTGGTTACGTGGCTGCGGAATTGACTGGTTACGTGGCTGCGGAATTTTG | 0.246 | 0.159 | 0.0478 | 0.203 | 0.191 | 0.203 | 0.215 | 0.263 | 0.133 | 0.125
